Screening data (PubChem BioAssay)
Pf growth 96h: Primary qHTS for delayed death inhibitors of the malarial parasite plastid, 96 hour incubation. P. falciparum luciferase reporter growth, 96 h. AID 504834, 2011. Potency, µM (series often up to 28.7 µM), actives largely listed as inhibitors. actives 6.9% (n = 320,000)
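Infected RBCs, 2% Hct / 0.05% parasitemia final; luciferase-reporter P. falciparum; cpd 96 h, 37 C, 5% CO2; luciferase detection reagent; luminescence.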
Shiga inhibitor: A qHTS for Small Molecule Inhibitors of Shiga Toxin | inhibition, % at 38.7 µM | actives 9.2% (n = 290,000) | AID 2315, 2010 | Vero cells, Shiga toxin protein synthesis inhibition reporter; in the data active = inhibition mostly above about 28%, no sharp cut-off; inactive = mostly below about 43%
Pf growth 48h: Primary qHTS for delayed death inhibitors of the malarial parasite plastid, 48 hour incubation; P. falciparum luciferase growth in erythrocytes, 48 h; Potency, µM (titrated, usually from 28.7 µM), actives largely listed as inhibitors; actives 5.9% (n = 310,000); AID 504832, 2011
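Compounds are pin-transferred into medium, infected erythrocytes (2% hematocrit, 0.1% parasitemia final) are added, and plates sit one parasite generation at 37 C in 5% CO2. Detection reagent is then added and luminescence measured.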
NS1 function inh: qHTS Assay for Inhibitors of Influenza NS1 Protein Function; Potency, µM (doses to about 46.1 µM); actives 0.4% (n = 270,000); AID 2326, 2010; calls by dose curve; note: actives are rising curves; nearly all actives have a fitted effect of over 50% in size
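OD600 was taken as the measure of yeast growth restored by compound in an NS1-expressing S. cerevisiae strain. Cells had been washed out of glucose medium and diluted 1:100 into galactose -URA medium, pH 6.0.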
CHX counter: Cycloheximide Counterscreen for Small Molecule Inhibitors of Shiga Toxin; AID 2314, 2010; actives 12% (n = 300,000); cell reporter, cycloheximide protein synthesis inhibition counterscreen; max response, %; in the data active = max response mostly above about 13%, no sharp cut-off; inactive = mostly below about 14%; note: read at 38.3 µM for the half of the compounds with a filed dose
Giardia FBPA inh: qHTS Assay for Inhibitors of Fructose-1,6-bisphosphate Aldolase from Giardia Lamblia; Potency, µM (top dose mostly 59.6 µM), hits mostly inhibitors; purified Giardia FBPA; actives 0.71% (n = 290,000); AID 2451, 2010; A8B2U2; note: nearly all actives have a fitted effect of over 55% in size
Target sequence (A8B2U2 whole entry, looked up): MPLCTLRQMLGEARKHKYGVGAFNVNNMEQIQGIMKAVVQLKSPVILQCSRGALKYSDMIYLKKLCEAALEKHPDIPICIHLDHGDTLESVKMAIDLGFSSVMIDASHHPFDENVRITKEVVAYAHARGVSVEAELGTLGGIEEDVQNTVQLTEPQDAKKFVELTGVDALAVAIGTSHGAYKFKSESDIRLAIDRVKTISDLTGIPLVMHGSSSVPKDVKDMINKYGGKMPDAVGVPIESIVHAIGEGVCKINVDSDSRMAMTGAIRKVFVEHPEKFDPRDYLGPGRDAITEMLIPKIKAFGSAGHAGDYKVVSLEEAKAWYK
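Giardia FBPA (40 nM reagent) was preincubated 10 min at RT with compound (up to 57.5 uM final), then substrate plus GAPDH/TPI/NAD/arsenate coupling system with diaphorase/resazurin was added; resorufin fluorescence (525/598 nm) was read after 20 min.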
Each line names hits and unclear results; the compound was inactive in the other large screens. Rows were chosen to be rich in hits. Some 21% of all compounds tested hit in one or more screens of this group. Unless noted, calls come from the whole dose curve; as a rule, active = well fitted curve in the direction sought with a large enough effect; inconclusive = small, poorly fitted or top-dose-only effect, or another doubt; inactive = no such curve, though single readings can be large; an effect the other way counts as inactive or inconclusive.

Cc1cc(C)c(NC(=O)COC(=O)c2nc3nccc(C)n3n2)c(Cl)c1	none (no result: Shiga inhibitor, NS1 function inh, CHX counter, Giardia FBPA inh)
CCOc1cc(N2CCOCC2)c(OCC)cc1NC(=O)Cc1ccc(OC)c(OC)c1	Pf growth 48h 9.3µM, Giardia FBPA inh inconclusive
Cc1ccc(C)n1-c1nccc(-c2ccco2)n1	none (no result: NS1 function inh)
O=C(NCc1ccc(Cl)cc1)c1cc(=O)[nH]c2ccccc12	none
CCN(CC)c1ccc(C=C(c2nnnn2-c2ccc(C)cc2)c2nnnn2-c2ccc(C)cc2)cc1	Pf growth 96h inconclusive, Pf growth 48h 1.7µM
O=C(c1cccn2c(=O)c3cc(Cl)ccc3nc12)N1CCOCC1	Pf growth 96h 10µM, Pf growth 48h 13µM
O=C(Nc1ccc(N2CCOCC2)c(Cl)c1)c1cccnc1Cl	Pf growth 96h inconclusive, Pf growth 48h inconclusive
Cc1ccc(-c2csc(CC(N)=O)n2)cc1	Pf growth 96h inconclusive, Shiga inhibitor 66, CHX counter 31 (no result: NS1 function inh)
COc1ccc(OCc2cc(C(=O)NCC(C)(C)N3CCOCC3)no2)c(Cl)c1	Shiga inhibitor 36, Pf growth 48h inconclusive (no result: Giardia FBPA inh)
Clc1ccccc1C1SCC2Nc3ccccc3CN21 (stereo not given)	Pf growth 96h inconclusive, CHX counter 49
Cc1nc(Nc2ccc(Cl)cc2)c2oc3ccccc3c2n1	Pf growth 96h inconclusive, Pf growth 48h inconclusive
O=C(NCC(=O)N(Cc1cccs1)C(C(=O)NC1CCCCC1)c1cccnc1)c1ccco1 (stereo not given)	Pf growth 96h inconclusive
Cc1nc2c(-c3ccccc3)c(C)nn2c(N)c1-c1ccccc1	Pf growth 96h inconclusive, Shiga inhibitor 29, CHX counter 49
Cn1cnc2cc(NC(=O)c3ccc(Cl)cc3)ccc21	Pf growth 96h inconclusive, Shiga inhibitor 55, CHX counter 27
CC1=C([N+](=O)[O-])C(c2ccccc2)C2=C(N1)c1ccccc1C2=O (stereo not given)	Pf growth 96h 2.9µM (no result: Pf growth 48h)
COc1cc(OC)c2nc(C)c3c(c2c1)N(c1ccc(O)cc1)CC3	Pf growth 96h 13µM, Pf growth 48h inconclusive
Cc1ccc(N/N=C/c2c(C)c(C#N)c(=O)n(C)c2O)cc1C	Giardia FBPA inh 13µM
O=C(c1n[nH]c(=O)c2ccccc12)N1CCN(S(=O)(=O)c2ccccc2Cl)CC1	Pf growth 96h 5.9µM, Pf growth 48h inconclusive (no result: Shiga inhibitor, NS1 function inh, CHX counter, Giardia FBPA inh)
CC1CCCCN1C(=O)NC1CC(=O)N(c2ccc3c(c2)OCCO3)C1 (stereo not given)	Pf growth 48h inconclusive (no result: Shiga inhibitor, NS1 function inh, CHX counter, Giardia FBPA inh)
COc1ccc(C(=O)N/N=C/c2ccccc2OC(=O)c2ccccc2)cc1	Shiga inhibitor 41, Pf growth 48h inconclusive, CHX counter 33
COc1ccc(CCN(C)S(=O)(=O)c2ccc(Cl)nc2)cc1OC	none (no result: NS1 function inh)
O=C(c1ccncc1)N1CCN(S(=O)(=O)c2cccc(Cl)c2)CC1	Pf growth 96h inconclusive (no result: Shiga inhibitor, NS1 function inh, CHX counter, Giardia FBPA inh)
ClC(Cl)(c1nnnn1-c1ccccc1)c1nnnn1-c1ccccc1	Pf growth 96h inconclusive
O=C(CCc1nnc2n(Cc3ccccc3)c(=O)c3ccccc3n12)NCCN1CCOCC1	Pf growth 96h inconclusive
O=C(CSc1cn[nH]n1)Nc1nc2ccccc2s1	Shiga inhibitor 53, CHX counter 27
Cc1ccc(S(=O)(=O)N2CCN(C(=O)COC(=O)C3CCC3)CC2)cc1	none (no result: Shiga inhibitor, NS1 function inh, CHX counter, Giardia FBPA inh)
O=C(NCc1ccccn1)Nc1ccccc1	Shiga inhibitor 82, CHX counter 43
CCCN1CCCc2ccccc21	Pf growth 96h inconclusive (no result: Pf growth 48h)
CCc1ccc(OCC(=O)Nc2ccc(CN3CCCCC3)cc2)cc1	Pf growth 96h inconclusive, Pf growth 48h inconclusive
O=c1[nH]c2ccccc2n1CCC1CCCCC1	CHX counter 47.2, Giardia FBPA inh inconclusive (no result: Pf growth 96h)
Cc1ccc(C(=O)NC2CCCc3c2cnn3-c2ccc(F)cc2F)cn1 (stereo not given)	Pf growth 96h inconclusive (no result: Giardia FBPA inh)
O=C(c1ccco1)N1c2ccccc2Sc2ccccc21	Pf growth 48h inconclusive
O=C(O)c1cccc(Nc2nc(N3CCOCC3)nc(N3CCOCC3)n2)c1	none
Cc1ccc(-c2[nH]c3ccccc3c2SCCNC(=O)c2ccc(S(=O)(=O)N3CCOCC3)cc2)cc1	Pf growth 96h 8.3µM, Pf growth 48h inconclusive
CCOC(=O)C(=CNc1cc(C)ccc1-n1cccc1)C(=O)OCC	Pf growth 96h inconclusive, Pf growth 48h inconclusive
